# This is one part of a sample in which hits are shown more often than they occur.
# miR122 inh: miR-122 suppressors via Renilla sensor increase, primary screen, cell-based, Huh7 psiCHECK-miR122, Renilla luciferase, single point | 340,000 tested, 0.14% active | 48 h | activation, % at 12.5 µM | AID 623901, 2012;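 active = mean activation of 30% or more, with every replicate also reaching 30%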;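 also: 0% = median of neutral control wells and 100% = median of positive control wells; higher luciferase signal means stronger suppression of miR-122 activity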
# An asterisk follows results filed as active.
SMILES,miR122 inh
C[C@H](CO)N1C[C@H](C)[C@H](CN(C)CC2CCOCC2)Oc2ncc(C#CCc3ccccc3)cc2C1=O,2
CCCCCCCCCCn1c2c(c(=N)c3c1CCC3)CCC2,66*
Cc1ccccc1NC(=O)Nc1ccc2c(c1)C(=O)N(C)[C@H]1CC[C@H](CC(=O)NCC3CC3)O[C@H]1CO2,-228
COc1ccccc1-c1ccc2c(c1)O[C@H](CN(C)C(C)=O)[C@H](C)CN([C@H](C)CO)S2(=O)=O,-26
COCC(=O)N1[C@@H](CO)[C@@H]2c3ccccc3N(C(=O)c3cccnc3)C[C@@H]21,42*
N#CC1=C(N)Oc2c(ccc3cccnc23)C1c1ccccc1 (centres undefined),64*
C[C@H]1CN([C@@H](C)CO)C(=O)c2cc(C#CC3(O)CCCC3)cnc2O[C@@H]1CN(C)C(=O)C1CCCCC1,2
C[C@@H]1CN([C@H](C)CO)C(=O)c2cccc(NC(=O)c3ccc(-c4nccs4)cc3)c2O[C@@H]1CN(C)Cc1ccc(C(=O)Nc2ccccc2N)cc1,-203
COc1ccc(CN(C)C[C@@H]2Oc3ccc(NC(=O)C4CCCCC4)cc3CC(=O)N([C@@H](C)CO)C[C@H]2C)cc1,1
C[C@H](CO)N1C[C@H](C)[C@H](CN(C)S(=O)(=O)c2ccc(F)cc2)Oc2ncc(/C=C/c3ccccc3)cc2C1=O,7
CCN(CC)CCNC(=O)c1ccc(NC(=O)c2cn(-c3ccc(F)cc3)nc2-c2cccc(OC)c2)cc1,68*
CCCNC(=O)N(C)C[C@@H]1Oc2cc(C#CCOC)ccc2S(=O)(=O)N([C@@H](C)CO)C[C@H]1C,-19
COc1ccc(-c2cnc3c(c2)C(=O)N([C@H](C)CO)C[C@H](C)[C@H](CN(C)C(=O)C2CCOCC2)O3)cc1,-4
C[C@H]1CN([C@@H](C)CO)S(=O)(=O)c2ccc(-c3cncnc3)cc2O[C@@H]1CN(C)C(=O)Cc1cccnc1,1
C[C@@H]1CN([C@@H](C)CO)C(=O)c2cc(C#CC3(O)CCCC3)cnc2O[C@H]1CN(C)S(=O)(=O)c1ccc(F)cc1,-3
COc1cccc(-c2cnc3c(c2)C(=O)N([C@@H](C)CO)C[C@H](C)[C@H](CN(C)CC2CCOCC2)O3)c1,8
CC(C)CC#Cc1cnc2c(c1)C(=O)N([C@H](C)CO)C[C@H](C)[C@H](CN(C)S(=O)(=O)c1ccccc1)O2,10
C/C=C/c1ccc2c(c1)O[C@@H](CN(C)Cc1ccccc1F)[C@H](C)CN([C@@H](C)CO)S2(=O)=O,1
CCCNC(=O)N1C[C@@H]2[C@H](c3ccccc31)[C@@H](CO)N2Cc1cc(F)ccc1F,36*
Cc1ccccc1-c1cnc2c(c1)C(=O)N([C@H](C)CO)C[C@H](C)[C@H](CN(C)C(=O)c1ccccc1)O2,0
CCCNC(=O)N(C)C[C@H]1Oc2cc(Br)ccc2S(=O)(=O)N([C@@H](C)CO)C[C@H]1C,2
COCC#Cc1ccc2c(c1)O[C@H](CN(C)S(=O)(=O)c1ccc(OC)cc1)[C@H](C)CN([C@H](C)CO)S2(=O)=O,-120
C[C@@H]1CN([C@@H](C)CO)C(=O)c2cc(C#CCC3CCCC3)cnc2O[C@H]1CN(C)C(=O)CC1CC1,0
CC(C)C(=O)NC(c1cccc([N+](=O)[O-])c1)c1ccc2cccnc2c1O (centres undefined),41*
Cc1ccc(C)c(CSc2nnc(-c3cccnc3)o2)c1,-356
SMILES,miR122 inh
C[C@H](O)C#Cc1ccc2c(c1)O[C@H](CN(C)C(=O)c1ccncc1)[C@H](C)CN([C@@H](C)CO)S2(=O)=O,16
C[C@@H]1CN([C@H](C)CO)C(=O)c2cccc(N(C)C)c2O[C@H]1CN(C)C(=O)Nc1ccccc1,-124
COCC(=O)Nc1ccc2c(c1)C(=O)N(C)C[C@H](OC)[C@@H](C)CN(C(=O)COC)[C@@H](C)CO2,1
COCC(=O)N(C)C[C@H]1Oc2cc(-c3cncnc3)ccc2S(=O)(=O)N([C@@H](C)CO)C[C@@H]1C,-3
C[C@H](CO)N1C[C@H](C)[C@@H](CN(C)C(=O)CN(C)C)Oc2ncc(C#C[C@@H](C)O)cc2C1=O,6
C[C@@H]1CN([C@@H](C)CO)S(=O)(=O)c2ccc(/C=C/c3ccccc3)cc2O[C@@H]1CN(C)Cc1cccnc1,-5
C[C@@H]1CN([C@H](C)CO)C(=O)c2cc(N(C)C)ccc2O[C@@H]1CN(C)Cc1ccc(C(=O)Nc2ccccc2N)cc1,-220
C[C@H](CO)N1C[C@H](C)[C@H](CN(C)S(=O)(=O)c2ccccc2F)Oc2cc(C#Cc3ccccc3)ccc2S1(=O)=O,-11
Cc1ccsc1/C=N/n1c(-c2ccco2)n[nH]c1=S,39*
COc1cccc(C#Cc2ccc3c(c2)O[C@@H](CN(C)C(C)=O)[C@H](C)CN([C@@H](C)CO)S3(=O)=O)c1,-1
CCCC#Cc1cnc2c(c1)C(=O)N([C@H](C)CO)C[C@H](C)[C@@H](CN(C)C(=O)C1CC1)O2,-10
C[C@@H]1CN([C@H](C)CO)C(=O)c2cc(/C=C/c3ccccc3)cnc2O[C@H]1CN(C)C(=O)c1cccnc1,9
C[C@H](CO)N1C[C@H](C)[C@@H](CN(C)C(=O)c2ccccc2F)Oc2ncc(C#Cc3ccc(F)cc3)cc2C1=O,-8
C[C@@H]1CN([C@H](C)CO)S(=O)(=O)c2ccc(Br)cc2O[C@@H]1CN(C)C(=O)CC1CC1,-18
C[C@H](O)C#Cc1ccc2c(c1)O[C@@H](CN(C)C(=O)c1ccncc1)[C@@H](C)CN([C@@H](C)CO)S2(=O)=O,2
C[C@@H]1CN([C@H](C)CO)C(=O)c2cccc(NC(=O)NC3CCCCC3)c2O[C@H]1CN(C)Cc1ccc(Cl)c(Cl)c1,-118
CC(C)CC#Cc1ccc([C@H]2[C@@H](CO)N3CCCCN(S(=O)(=O)Cc4ccccc4)C[C@H]23)cc1,35*
C[C@H]1CN([C@@H](C)CO)S(=O)(=O)c2ccc(C#Cc3ccccc3)cc2O[C@@H]1CN(C)C(=O)Nc1ccc2c(c1)OCO2,-51
C[C@H](CO)N1C[C@H](C)[C@H](CN(C)S(C)(=O)=O)Oc2cc(C#Cc3ccc(F)cc3)ccc2S1(=O)=O,5
C/C=C/c1ccc2c(c1)O[C@@H](CN(C)C(=O)Cc1ccccn1)[C@H](C)CN([C@@H](C)CO)S2(=O)=O,-2
C[C@@H]1CN([C@H](C)CO)S(=O)(=O)c2ccc(C#Cc3ccccn3)cc2O[C@@H]1CN(C)Cc1cccc(F)c1,-32
C[C@@H]1CN([C@@H](C)CO)C(=O)c2cc(NC(=O)Nc3ccccc3)ccc2O[C@@H]1CN(C)Cc1ccc(C(=O)Nc2ccccc2N)cc1,-170
CC(C)NC(=O)N(C)C[C@@H]1Oc2ncc(C3=CCCCC3)cc2C(=O)N([C@@H](C)CO)C[C@H]1C,-3
C[C@H]1CN([C@@H](C)CO)S(=O)(=O)c2ccc(-c3ccc(C(=O)N(C)C)cc3)cc2O[C@@H]1CN(C)C(=O)C1CCOCC1,-9
C[C@@H]1CN([C@@H](C)CO)C(=O)c2cc(C#CCc3ccccc3)cnc2O[C@@H]1CN(C)CC1CCOCC1,0
C[C@@H]1CN([C@H](C)CO)S(=O)(=O)c2ccc(C#Cc3ccncc3)cc2O[C@H]1CN(C)C(=O)C1CCCCC1,-32
C[C@@H]1CN([C@H](C)CO)S(=O)(=O)c2ccc(C#Cc3ccccc3F)cc2O[C@@H]1CN(C)C(=O)Cc1ccncc1,52*
